Only a selection was taken, and the strongest signals are over-represented in it overall.
Assays:
Test in all cases: glycan array binding signal (z-score within array); higher = stronger binding
Conditions in all cases: glycan notation: IUPAC condensed, linker removed
Fuc(a1-2)Gal = biological target: Fuc(a1-2)Gal
How it was run: (§1)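 The binding signal is a Z-score computed within each array and averaged over linkers. Arrays of the same protein sequence at different concentrations or buffers were also averaged together. Data originate from 3228 arrays in the Consortium for Functional Glycomics database, kept only where the protein sequence was available.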

Fuc(a1-2)Gal(b1-4)Glc6S = biological target: Fuc(a1-2)Gal(b1-4)Glc6S
How it was run: as §1

[1] = biological target: Fuc(a1-2)Gal(b1-4)GlcNAc(b1-2)Man(a1-3)[Fuc(a1-2)Gal(b1-4)GlcNAc(b1-2)Man(a1-6)]Man(b1-4)GlcNAc(b1-4)[Fuc(a1-6)]GlcNAc
How it was run: as §1

[2] = biological target: Fuc(a1-2)Gal(b1-4)GlcNAc(b1-3)GalNAc
How it was run: as §1

[3] = biological target: Fuc(a1-2)Gal(b1-4)[Fuc(a1-3)]GlcNAc(b1-3)GalNAc
How it was run: as §1

[4] = biological target: Fuc(a1-2)Gal(b1-4)[Fuc(a1-3)]GlcNAc(b1-3)[Neu5Ac(a2-6)Gal(b1-4)GlcNAc(b1-6)]Gal(b1-4)Glc
How it was run: as §1

[5] = biological target: Fuc(a1-2)[Gal(a1-3)]Gal(b1-4)GlcNAc(b1-6)GalNAc
How it was run: as §1

[6] = biological target: Fuc(a1-2)[Gal(a1-3)]Gal(b1-4)[Fuc(a1-3)]Glc
How it was run: as §1

[7] = biological target: Fuc(a1-2)[GalNAc(a1-3)]Gal
How it was run: as §1

[8] = biological target: Fuc(a1-3)[Gal(b1-4)]GlcNAc(b1-2)Man(a1-3)[Fuc(a1-3)[Gal(b1-4)]GlcNAc(b1-2)Man(a1-6)]Man(b1-4)GlcNAc(b1-4)GlcNAc
How it was run: as §1

[9] = biological target: Fuc(a1-3)[Gal(b1-4)]GlcNAc(b1-2)Man(a1-3)[Fuc(a1-3)[Gal(b1-4)]GlcNAc(b1-2)Man(a1-6)]Man(b1-4)GlcNAc(b1-4)[Fuc(a1-6)]GlcNAc
How it was run: as §1

[10] = biological target: Fuc(a1-3)[Gal3S(b1-4)]GlcNAc
How it was run: as §1

Fuc(a1-4)GlcNAc = biological target: Fuc(a1-4)GlcNAc
How it was run: as §1

Fuc(b1-3)GlcNAc = biological target: Fuc(b1-3)GlcNAc
How it was run: as §1

Gal(a1-3)Gal(b1-3)GlcNAc = biological target: Gal(a1-3)Gal(b1-3)GlcNAc
How it was run: as §1

[11] = biological target: Gal(a1-3)Gal(b1-3)GlcNAc(b1-3)GalNAc
How it was run: as §1

Gal(a1-3)Gal(b1-4)Glc = biological target: Gal(a1-3)Gal(b1-4)Glc
How it was run: as §1

Gal(a1-3)Gal(b1-4)GlcNAc = biological target: Gal(a1-3)Gal(b1-4)GlcNAc
How it was run: as §1

[12] = biological target: Gal(a1-3)Gal(b1-4)GlcNAc(b1-3)GalNAc
How it was run: as §1

Gal(a1-4)Gal(b1-4)GlcNAc = biological target: Gal(a1-4)Gal(b1-4)GlcNAc
How it was run: as §1

[13] = biological target: Gal(b1-3)GlcNAc(b1-3)Gal(b1-4)GlcNAc(b1-3)Gal(b1-4)GlcNAc(b1-2)[Gal(b1-3)GlcNAc(b1-3)Gal(b1-4)GlcNAc(b1-3)Gal(b1-4)GlcNAc(b1-6)]Man(a1-6)[Gal(b1-3)GlcNAc(b1-3)Gal(b1-4)GlcNAc(b1-3)Gal(b1-4)GlcNAc(b1-2)Man(a1-3)]Man(b1-4)GlcNAc(b1-4)[Fuc(a1-6)]GlcNAc
How it was run: as §1

[14] = biological target: Gal(b1-3)GlcNAc(b1-3)GalNAc
How it was run: as §1

[15] = biological target: Gal(b1-3)[Fuc(a1-4)]GlcNAc(b1-2)Man(a1-3)[Gal(b1-3)[Fuc(a1-4)]GlcNAc(b1-2)Man(a1-6)]Man(b1-4)GlcNAc(b1-4)[Fuc(a1-6)]GlcNAc
How it was run: as §1

[16] = biological target: Gal(b1-3)[Fuc(a1-4)]GlcNAc(b1-3)Gal(b1-3)[Fuc(a1-4)]GlcNAc
How it was run: as §1

Gal(b1-4)Glc = biological target: Gal(b1-4)Glc
How it was run: as §1

[17] = biological target: Gal(b1-4)GlcNAc(b1-3)Gal(b1-4)GlcNAc(b1-3)Gal(b1-4)GlcNAc
How it was run: as §1

[18] = biological target: Gal(b1-4)GlcNAc(b1-3)Gal(b1-4)GlcNAc(b1-3)Gal(b1-4)GlcNAc(b1-2)[Gal(b1-4)GlcNAc(b1-3)Gal(b1-4)GlcNAc(b1-3)Gal(b1-4)GlcNAc(b1-6)]Man(a1-6)[Gal(b1-4)GlcNAc(b1-3)Gal(b1-4)GlcNAc(b1-3)Gal(b1-4)GlcNAc(b1-2)Man(a1-3)]Man(b1-4)GlcNAc(b1-4)[Fuc(a1-6)]GlcNAc
How it was run: as §1

[19] = biological target: Gal(b1-4)GlcNAc(b1-3)Gal(b1-4)GlcNAc(b1-3)Gal(b1-4)GlcNAc(b1-3)Gal(b1-4)GlcNAc(b1-3)Gal(b1-4)GlcNAc(b1-2)Man(a1-3)[Gal(b1-4)GlcNAc(b1-3)Gal(b1-4)GlcNAc(b1-3)Gal(b1-4)GlcNAc(b1-3)Gal(b1-4)GlcNAc(b1-3)Gal(b1-4)GlcNAc(b1-2)Man(a1-6)]Man(b1-4)GlcNAc(b1-4)[Fuc(a1-6)]GlcNAc
How it was run: as §1

[20] = biological target: Gal(b1-4)GlcNAc(b1-3)Gal(b1-4)GlcNAc(b1-3)GalNAc
How it was run: as §1

[21] = biological target: Gal(b1-4)GlcNAc(b1-3)Gal(b1-4)GlcNAc(b1-3)[Gal(b1-4)GlcNAc(b1-3)Gal(b1-4)GlcNAc(b1-6)]GalNAc
How it was run: as §1

B1: SP16664D-bth-476-27-476 (Bacteroides thetaiotaomicron) (protein)
chain: DDLEVGKNIDESAYSGIYENNAYLRDGKSNLVSKVVELHGETYATTVKMGLSKTPNTATSAKVKIDAAYLETYNKAHNTDFALYPQDLVTFANEGILTVNANTKSAEVEMTIRAGEGLQEDKTYAIPVAISDQSSDITIKDEDAKHCIYLVKDMRNAGDAYKGEGVMQGYLFFEVNDVNPLNTLSFQLENGKLLWDVVVLFAANINYDAEAGRPRVQCNPNVQYLLDNNETLLQPLRRRGVKVLLGLLGNHDITGLAQLSEQGAKDFAREVAQYCKAYNLDGVNYDDEYSNSPDLSNPSLTNPSTAAAARLCYETKQAMPDKLVTVFDWGQMYGVATVDGVDAKEWIDIVVANYGSAAYPIGQMTKKQCSGISMEFNLGGGGSLSASKAQSMIDGGYGWFMGFAPSPAKYGSVFSRLQGGGEVLYGSNVAAPTIFYKKNDPTPYKYPDDL
- glycan array binding signal (z-score) (Fuc(a1-2)Gal): -0.249
- glycan array binding signal (z-score) (Fuc(a1-2)Gal(b1-4)Glc6S): 0.006
- glycan array binding signal (z-score) [1]: 0.161
- glycan array binding signal (z-score) [2]: -0.244
- glycan array binding signal (z-score) [3]: 0.134
- glycan array binding signal (z-score) [4]: -0.167
- glycan array binding signal (z-score) [5]: 0.007
- glycan array binding signal (z-score) [6]: -0.184
- glycan array binding signal (z-score) [7]: -0.152
- glycan array binding signal (z-score) [8]: 0.013
- glycan array binding signal (z-score) [9]: 3.02
- glycan array binding signal (z-score) [10]: -0.196
- glycan array binding signal (z-score) (Fuc(a1-4)GlcNAc): 5.19
- glycan array binding signal (z-score) (Fuc(b1-3)GlcNAc): -0.141
- glycan array binding signal (z-score) (Gal(a1-3)Gal(b1-3)GlcNAc): 0.314
- glycan array binding signal (z-score) [11]: -0.337
- glycan array binding signal (z-score) (Gal(a1-3)Gal(b1-4)Glc): -0.117
- glycan array binding signal (z-score) (Gal(a1-3)Gal(b1-4)GlcNAc): -0.212
- glycan array binding signal (z-score) [12]: -0.12
- glycan array binding signal (z-score) (Gal(a1-4)Gal(b1-4)GlcNAc): -0.17
- glycan array binding signal (z-score) [13]: 0.144
- glycan array binding signal (z-score) [14]: 0.061
- glycan array binding signal (z-score) [15]: 0.054
- glycan array binding signal (z-score) [16]: 1.49
- glycan array binding signal (z-score) (Gal(b1-4)Glc): -0.258
- glycan array binding signal (z-score) [17]: 0.004
- glycan array binding signal (z-score) [18]: 1.01
- glycan array binding signal (z-score) [19]: 20
- glycan array binding signal (z-score) [20]: -0.091
- glycan array binding signal (z-score) [21]: -0.045

— the supplement of paper PMC8728848
